Inconclusive results are not listed. Activity calls are given as the source filed them. Unless noted, calls follow the shape of the dose curve; as a rule, active = well fitted curve in the direction sought with a large enough effect; inconclusive = small, poorly fitted or top-dose-only effect, or another doubt; inactive = no such curve, though single readings can be large; an effect the other way counts as inactive or inconclusive.
What was measured:
[1] = biological target: Mitogen-activated protein kinase 10 (Mus musculus) (UniProt Q61831); experiment: JNK3 AlphaScreen Assay (AID 530; active = well fitted curve in either direction with a large enough effect, not every such curve was filed as active;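 also: kinase came from lysate of stimulated human HepG2 cells; signal reports phosphorylation of biotinylated GST-cJun 1-79 at Ser73 with 10 µM ATP; % is scaled to controls: 0 for no effect and ±100 for the full control effect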)
Procedure, shortened: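 Phosphorylation of biotinylated GST-cJun(1-79) at Ser73 is measured by AlphaScreen proximity luminescence. Enzyme is JNK3 in HepG2 lysates activated with interleukin-1beta and tumor necrosis factor alpha; ATP is 10 uM final.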

[2] = VSVG counterscreen qHTS to identify inhibitors of SARS-CoV-2 cell entry (AID 1645847; calls by dose curve; also: potency is read from the fitted curve at half-maximal effect; nearly all actives have a fitted effect of over 65% in size)
Procedure, shortened: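 Counterscreen using VSV-G (not spike) pseudotyped MLV particles on ACE2-expressing Expi293F cells after 1 h compound preincubation; infection ran 48 h at 37 °C. Data normalized to VSV-G PP and bald-PP wells.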

[3] = Primary qHTS for inhibitors of SARS-S pseudo-typed particle cell entry (AID 1479145; calls by dose curve; also: nearly all actives have a fitted effect of over 45% in size; also: potency is read from the fitted curve at half-maximal effect; as to activity change, negative = inhibition: % is scaled to controls: 0 for no effect and ±100 for the full control effect); settings: outcome: dose series up to 57.1 µM unless noted
[4] = Primary qHTS for Huh7 cytotoxicity: counterscreen for inhibitors of MERS-S pseudotyped particle cell entry (AID 1479147; calls by dose curve); settings: outcome: dose series up to 57.1 µM unless noted
[5] = Primary qHTS for Vero E6 cytotoxicity: counterscreen for inhibitors of SARS-S pseudo-typed particle cell entry (AID 1479150; calls by dose curve); settings: outcome: dose series up to 57.1 µM unless noted
[6] = biological target: ATP-dependent 6-phosphofructokinase (Trypanosoma brucei brucei) (UniProt O15648); experiment: qHTS Assay to Find Inhibitors of T. brucei phosphofructokinase: hit validation (AID 492961);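 also: luminescence reports ADP formed as PFK phosphorylates fructose-6-phosphate with ATP; % is scaled to controls: 0 for no effect and ±100 for the full control effect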
Sequence of ATP-dependent 6-phosphofructokinase (Trypanosoma brucei brucei) (O15648 whole entry, looked up): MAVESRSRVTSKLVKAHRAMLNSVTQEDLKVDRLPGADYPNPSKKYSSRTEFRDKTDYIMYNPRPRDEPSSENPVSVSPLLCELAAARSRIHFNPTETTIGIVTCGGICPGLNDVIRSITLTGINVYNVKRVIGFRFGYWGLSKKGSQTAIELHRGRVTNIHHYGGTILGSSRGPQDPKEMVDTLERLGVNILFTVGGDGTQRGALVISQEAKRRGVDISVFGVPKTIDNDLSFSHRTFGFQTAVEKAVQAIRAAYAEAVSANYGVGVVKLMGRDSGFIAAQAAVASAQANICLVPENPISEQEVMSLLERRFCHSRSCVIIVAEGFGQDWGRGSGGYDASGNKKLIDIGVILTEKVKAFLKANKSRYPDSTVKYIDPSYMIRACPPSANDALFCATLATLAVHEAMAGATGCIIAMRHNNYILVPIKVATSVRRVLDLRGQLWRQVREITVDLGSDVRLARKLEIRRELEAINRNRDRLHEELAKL
Procedure, shortened: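 Percent activity derived from corrected luminescence, normalized between 0x and 1x enzyme controls, then fitted to concentration-response curves. Conditions: 1.25 nM PFK, 0.1 mM ATP, 0.5 mM F6P, 45 min RT.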

3D7 = experiment: qHTS profiling for inhibitors of Plasmodium falciparum proliferation (AID 504749); also: nearly all actives have a fitted effect of over 60% in size; also: potency is read from the fitted curve at half-maximal effect; settings: P. falciparum in erythrocytes, SYBR Green DNA, 72 h; series mostly up to 28.7 µM
Procedure, shortened: (§1)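 Quantitative HTS: compounds pinned into medium, infected erythrocytes added (0.3% parasitemia, 2.5% hematocrit), 72 h culture at 37 C under 5% CO2. Saponin/Triton lysis with SYBR Green I, overnight RT, then fluorescence read.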

CP247 = experiment: as above; settings: P. falciparum in erythrocytes, SYBR Green DNA, 72 h; series mostly up to 28.7 µM
Procedure, shortened: as §1

CP268 = experiment: as above; settings: P. falciparum in erythrocytes, SYBR Green DNA, 72 h; series mostly up to 28.7 µM
Procedure, shortened: as §1

ECU = experiment: as above; settings: P. falciparum in erythrocytes, SYBR Green DNA, 72 h; series mostly up to 28.7 µM
Procedure, shortened: as §1

PC49 = experiment: as above; settings: P. falciparum in erythrocytes, SYBR Green DNA, 72 h; series mostly up to 28.7 µM
Procedure, shortened: as §1

W2 = experiment: as above; settings: P. falciparum in erythrocytes, SYBR Green DNA, 72 h; series mostly up to 12.8 µM
Procedure, shortened: as §1

[7] = AP1 Signaling Pathway (AID 357; active = well fitted curve in either direction with a large enough effect, not every such curve was filed as active;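 also: ME-180 reporter cells stimulated with EGF at its EC50 level; % is scaled to controls: 0 for no effect and ±100 for the full control effect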)
Procedure, shortened: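 Cells are seeded overnight, exposed to compound titrations and an EC50 level of EGF for 5 hours at 37 °C, then loaded with CCF4 dye for 2.5 hours. Beta-lactamase activity under the AP-1 element is read as a blue/green ratio.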

[8] = biological target: Guanine nucleotide-binding protein G(i) subunit alpha-1 (Homo sapiens) (UniProt P63096); experiment: qHTS Assay for Inhibitors of RGS12 GoLoco Motif Activity (Green Fluorophore) (AID 879);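 also: 0% = labeled peptide with Gαi1 and full inhibition = labeled peptide alone without protein; negative values mean loss of peptide binding seen as reduced polarization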
Sequence of Guanine nucleotide-binding protein G(i) subunit alpha-1 (Homo sapiens) (P63096 whole entry, looked up): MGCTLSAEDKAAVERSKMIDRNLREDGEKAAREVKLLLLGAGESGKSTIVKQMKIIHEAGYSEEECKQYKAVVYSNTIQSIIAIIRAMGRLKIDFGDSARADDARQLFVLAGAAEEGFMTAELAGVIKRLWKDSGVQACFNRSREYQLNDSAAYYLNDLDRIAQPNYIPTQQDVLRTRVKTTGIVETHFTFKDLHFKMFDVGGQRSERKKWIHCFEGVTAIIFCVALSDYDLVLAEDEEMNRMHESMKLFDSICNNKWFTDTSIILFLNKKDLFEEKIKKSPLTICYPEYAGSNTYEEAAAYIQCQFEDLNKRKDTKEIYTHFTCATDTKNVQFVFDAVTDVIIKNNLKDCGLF
Procedure, shortened: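 A drop in FITC polarization marked displacement of the FITC-tagged RGS12 GoLoco peptide (10 nM) from Gαi1 (50 nM). Compounds were incubated 10 min at room temperature in Tris pH 7.5 buffer containing 150 mM NaCl, 0.1 mM GDP and 0.05% NP40; unlabeled peptide titration served as control.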

[9] = biological target: Pyruvate kinase (Leishmania mexicana) (UniProt Q27686); experiment: qHTS Validation Assay for Inhibitors of Leishmania Mexicana Pyruvate Kinase (AID 945); also: potency is read from the fitted curve at half-maximal effect;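 as to activity change, negative = inhibition: 0% = DMSO only neutral control wells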
Sequence of Pyruvate kinase (Leishmania mexicana) (Q27686 2-499 E452W): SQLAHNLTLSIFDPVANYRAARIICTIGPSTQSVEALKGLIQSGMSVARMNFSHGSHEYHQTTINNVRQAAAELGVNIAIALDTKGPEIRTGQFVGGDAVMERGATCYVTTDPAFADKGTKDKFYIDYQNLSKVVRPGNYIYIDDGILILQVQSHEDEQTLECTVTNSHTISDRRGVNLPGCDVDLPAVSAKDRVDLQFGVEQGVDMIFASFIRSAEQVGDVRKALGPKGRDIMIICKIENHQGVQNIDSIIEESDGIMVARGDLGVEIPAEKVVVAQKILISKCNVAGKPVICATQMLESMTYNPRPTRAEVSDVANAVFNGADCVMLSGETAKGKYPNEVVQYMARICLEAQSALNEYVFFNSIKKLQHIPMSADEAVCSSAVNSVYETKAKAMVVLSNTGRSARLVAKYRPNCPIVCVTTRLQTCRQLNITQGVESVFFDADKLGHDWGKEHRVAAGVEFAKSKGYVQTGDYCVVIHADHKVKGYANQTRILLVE
Procedure, shortened: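 LmPYK E451W 0.2 nM; 0.5 mM PEP, 0.1 mM ADP, 7 mM MgCl2, 50 mM KCl, imidazole pH 7.2, 0.01% Tween 20, 0.05% BSA; 1 h RT; PKLight luminescence; DMSO-normalized.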

[10] = biological target: Pyruvate kinase PKM (Homo sapiens) (UniProt P14618); experiment: qHTS Assay for Activators of Human Muscle Pyruvate Kinase (AID 954; active = well fitted curve in the direction sought with a large enough effect, not every such curve was filed as active;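 also: 0% = uninhibited enzyme and -100% = no enzyme or full thiadiazolimine inhibition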)
Sequence of Pyruvate kinase PKM (Homo sapiens) (P14618 whole entry, looked up): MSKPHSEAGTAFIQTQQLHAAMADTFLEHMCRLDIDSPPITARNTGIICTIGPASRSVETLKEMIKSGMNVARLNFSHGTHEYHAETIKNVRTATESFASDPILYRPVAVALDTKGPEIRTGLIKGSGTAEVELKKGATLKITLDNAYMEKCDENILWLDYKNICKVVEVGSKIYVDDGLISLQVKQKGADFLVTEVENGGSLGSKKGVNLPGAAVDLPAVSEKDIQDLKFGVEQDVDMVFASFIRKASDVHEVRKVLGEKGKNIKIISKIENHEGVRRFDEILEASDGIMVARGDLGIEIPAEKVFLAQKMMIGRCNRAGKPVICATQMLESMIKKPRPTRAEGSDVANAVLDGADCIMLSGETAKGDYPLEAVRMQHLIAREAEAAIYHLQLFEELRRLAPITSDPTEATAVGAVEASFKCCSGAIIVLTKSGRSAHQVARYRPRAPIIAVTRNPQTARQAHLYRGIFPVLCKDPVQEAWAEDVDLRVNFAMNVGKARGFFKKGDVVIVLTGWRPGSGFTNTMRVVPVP
Procedure, shortened: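 Screening used highly purified human pyruvate kinase M2 under submaximal activity, with PEP at its Km and ADP below Km. After an hour at room temperature, ATP was read by luciferase luminescence.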

[11] = biological target: Alpha-galactosidase A (Homo sapiens) (UniProt P06280); experiment: Counterscreen for Glucocerebrosidase Inhibitors: qHTS Assay for Human alpha-Galactosidase at pH 4.5 (AID 992); also: 0% is about no effect
Sequence of Alpha-galactosidase A (Homo sapiens) (P06280 whole entry, looked up): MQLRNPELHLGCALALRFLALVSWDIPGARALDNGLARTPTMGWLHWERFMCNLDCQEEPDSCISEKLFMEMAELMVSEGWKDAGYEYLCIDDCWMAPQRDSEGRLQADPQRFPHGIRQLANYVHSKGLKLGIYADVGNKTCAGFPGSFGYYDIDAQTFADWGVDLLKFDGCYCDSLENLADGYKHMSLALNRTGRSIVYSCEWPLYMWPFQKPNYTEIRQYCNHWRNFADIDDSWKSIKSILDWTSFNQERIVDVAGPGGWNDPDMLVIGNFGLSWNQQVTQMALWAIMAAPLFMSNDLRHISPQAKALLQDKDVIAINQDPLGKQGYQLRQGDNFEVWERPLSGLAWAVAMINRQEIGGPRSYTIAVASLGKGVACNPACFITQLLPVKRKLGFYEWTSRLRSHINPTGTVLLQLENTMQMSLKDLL
Procedure, shortened: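 Each compound is preincubated briefly with 2 nM enzyme before substrate addition (80 uM); plates then sit 20 min at ambient temperature, are quenched with 1M NaOH/1M glycine, and read fluorometrically.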

[12] = biological target: alpha-glucosidase (Oryza sativa, rice) (UniProt Q653V4); experiment: Counterscreen for Glucocerebrosidase Inhibitors: qHTS Assay for Rice alpha-Glucosidase at pH 5.0 (AID 997);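 also: 0% = full activity with enzyme and -100% = basal without enzyme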
Procedure, shortened: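 Endpoint fluorogenic assay at pH 5.0: compounds (0.7 nM to 77 uM) titrated against 4 nM rice enzyme and 400 uM 4-MU-alpha-glucoside for 20 min at room temperature; NaOH/glycine stop, read ex 365/em 440 nm, Hill-fitted AC50.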

[13] = biological target: Alpha-galactosidase (Coffea arabica) (UniProt Q42656); experiment: Counterscreen for Glucocerebrosidase Inhibitors: qHTS Assay for Coffee Bean alpha-Galactosidase at pH 5.9 (AID 998);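 also: plate controls were uninhibited enzyme for no effect and no-enzyme basal signal for full effect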
Sequence of Alpha-galactosidase (Coffea arabica) (Q42656 whole entry, looked up): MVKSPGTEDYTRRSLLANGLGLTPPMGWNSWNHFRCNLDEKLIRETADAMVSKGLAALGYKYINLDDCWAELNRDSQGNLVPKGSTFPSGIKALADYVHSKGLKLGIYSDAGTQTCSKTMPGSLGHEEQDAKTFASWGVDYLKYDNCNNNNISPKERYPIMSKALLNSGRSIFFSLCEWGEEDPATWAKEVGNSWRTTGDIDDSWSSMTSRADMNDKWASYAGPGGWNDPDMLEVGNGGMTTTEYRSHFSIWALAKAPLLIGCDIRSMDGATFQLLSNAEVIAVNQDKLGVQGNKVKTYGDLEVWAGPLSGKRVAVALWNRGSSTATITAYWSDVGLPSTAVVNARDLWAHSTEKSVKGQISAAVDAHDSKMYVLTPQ
Procedure, shortened: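 In 50 mM citric acid pH 5.9 with 0.005% Tween-20, coffee bean enzyme hydrolyses 80 uM 4-MU alpha-D-galactopyranoside over 20 min at RT. Activity is normalized to controls; AC50 comes from Hill-modelled concentration-response data.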

[14] = biological target: ATP-dependent DNA helicase Q1 (Homo sapiens) (UniProt P46063); experiment: qHTS Validation Assay for Inhibitors of RecQ-Like Dna Helicase 1 (RECQ1) (AID 2353);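 also: plate controls were DMSO vehicle for no effect and enzyme-free control for full effect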
Sequence of ATP-dependent DNA helicase Q1 (Homo sapiens) (P46063 whole entry, looked up): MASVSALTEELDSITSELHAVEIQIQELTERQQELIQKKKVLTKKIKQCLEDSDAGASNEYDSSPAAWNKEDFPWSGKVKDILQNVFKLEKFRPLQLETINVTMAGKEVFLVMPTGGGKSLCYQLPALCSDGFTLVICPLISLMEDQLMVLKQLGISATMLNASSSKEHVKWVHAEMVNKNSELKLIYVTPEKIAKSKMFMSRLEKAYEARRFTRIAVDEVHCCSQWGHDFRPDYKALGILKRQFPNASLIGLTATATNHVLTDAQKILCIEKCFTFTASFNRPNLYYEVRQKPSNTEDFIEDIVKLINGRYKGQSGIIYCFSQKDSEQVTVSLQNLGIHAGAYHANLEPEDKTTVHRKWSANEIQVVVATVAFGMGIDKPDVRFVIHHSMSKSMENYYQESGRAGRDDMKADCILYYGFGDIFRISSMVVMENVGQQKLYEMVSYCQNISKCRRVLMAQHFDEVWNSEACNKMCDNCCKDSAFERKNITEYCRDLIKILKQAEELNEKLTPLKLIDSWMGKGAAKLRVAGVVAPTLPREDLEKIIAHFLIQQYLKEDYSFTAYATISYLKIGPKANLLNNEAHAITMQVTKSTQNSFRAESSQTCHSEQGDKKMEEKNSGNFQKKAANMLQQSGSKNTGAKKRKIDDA
Procedure, shortened: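 RECQ1T1 50 nM; forked duplex (20 bp + 30-nt ss tails) 200 nM, ATP 2 mM final; pH 8.0, 2 mM MgCl2, 2.5 ug/ml poly(dI-dC); 15 min compound preincubation; discontinuous kinetic read over 2 h at RT.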

CN(C)[C@@H]1C(=O)C(C(N)=O)=C(O)[C@]2(O)C(=O)C3=C(O)c4c(O)cccc4[C@@](C)(O)[C@@H]3C[C@@H]12
inactive: outcome [1]

CC(C)[C@]12O[C@H]1[C@@H]1O[C@@]13[C@@]1(C)CCC4=C(COC4=O)[C@@H]1C[C@@H]1O[C@@]13C2=O
active: Potency [2] 341 nM

CO[C@H]1CCC(O[C@H]2C[C@H]([C@]3(C)CC[C@]4(C[C@H](O)[C@@H](C)[C@@H]([C@@H](C)/C=C(\C)C(=O)[C@H](C)C[C@H](C)C(=O)O)O4)O3)O[C@]3(O[C@@H]([C@H]4O[C@@](O)(CO)[C@H](C)C[C@@H]4C)C[C@@H]3C)[C@@H]2C)O[C@@H]1C (stereo partly specified)
active: Potency [2] 607 nM

CC(C)(O)/C=C\C(=O)[C@](C)(O)[C@H]1[C@H](O)C[C@]2(C)[C@@H]3CC=C4[C@@H](C=C(O)C(=O)C4(C)C)[C@]3(C)C(=O)C[C@@]12C
inactive: activity change, negative = inhibition [1] 2.97% [at 11.4 µM]

Cc1c(N)nc([C@H](CC(N)=O)NC[C@@H](N)C(N)=O)nc1C(=O)N[C@H](C(=O)N[C@@H](C)[C@H](O)[C@@H](C)C(=O)N[C@@H](C(=O)NCCc1nc(-c2nc(C(=O)NCCC[S+](C)C)cs2)cs1)[C@@H](C)O)C(O[C@H]1O[C@H](CO)[C@H](O)[C@@H](O)[C@H]1O[C@H]1O[C@H](CO)[C@@H](O)[C@H](OC(N)=O)[C@@H]1O)c1cnc[nH]1 (stereo partly specified)
inactive: Potency [4] | Potency [5]
active: Potency [3] 14100 nM

C=C(C)[C@@H]1CCC(C)=C[C@H]1c1c(O)cc(CCCCC)cc1O
inactive: Potency [4] | Potency [5]
active: Potency [2] 24100 nM

C/C=C(\C)C(=O)N[C@@H](c1ccccc1)[C@@H](O)C(=O)O[C@H]1C[C@@]2(O)[C@@H](OC(=O)c3ccccc3)[C@@H]3[C@]4(OC(C)=O)CO[C@@H]4C[C@H](O)[C@@]3(C)C(=O)[C@H](OC(C)=O)C(=C1C)C2(C)C
active: Potency [2] 108 nM

Oc1ccc2c3c1O[C@H]1[C@@H](O)CC[C@@]4(O)C(C2)N(CC2CCC2)CCC314 (stereo partly specified)
inactive: Potency [6] | Potency (3D7) | Potency (CP247) | Potency (CP268) | Potency (ECU) | Potency (PC49) | Potency (W2)

NNCc1cccc(O)c1
active: Potency [9] 10000 nM
inactive: outcome [7] | outcome [1] | outcome [8] | outcome [10] | outcome [11] | outcome [12] | outcome [13] | outcome [14]

CC(C)(C)NC(=O)[C@H]1CC[C@H]2[C@@H]3CC=C4C=C(C(=O)O)CC[C@]4(C)[C@H]3CC[C@]12C
inactive: Potency [3] | Potency [4] | Potency [5]

C#CCN(C)C(C)Cc1ccccc1 (stereo unspecified)
inactive: outcome [7]

CC[C@@H](CO)NC(=O)[C@H]1C=C2c3cccc4c3c(cn4C)C[C@H]2N(C)C1
inactive: outcome [14]

C[C@H]1OC[C@@H](C[N+](C)(C)C)O1
inactive: outcome [7] | outcome [1] | outcome [8] | Potency [9] | outcome [10] | outcome [11] | outcome [12] | outcome [13]

COc1cc(C=C(C#N)C#N)cc(O)c1O
inactive: outcome [7] | outcome [1] | outcome [8] | Potency [9] | outcome [10] | outcome [11] | outcome [12] | outcome [13]

C/C1=C/C[C@@H](/C(C)=C/c2csc(C)n2)OC(=O)C[C@H](O)C(C)(C)C(=O)[C@H](C)[C@@H](O)[C@@H](C)CCC1
active: Potency [2] 60.7 nM

CC(C)(O)C1C2OC(=O)C1[C@]1(O)C[C@H]3O[C@]34C(=O)O[C@H]2[C@]14C (stereo partly specified) (tested in a mixture with another compound)
inactive: outcome [14] | Potency [6] | Potency (3D7) | Potency (CP247) | Potency (CP268) | Potency (ECU) | Potency (PC49) | Potency (W2)

C=CCN1CC[C@@]2(C)c3cc(O)ccc3CC1[C@@H]2C
inactive: outcome [14]

CCCCN1C2CCC1CC(OC(c1ccc(F)cc1)c1ccc(F)cc1)C2 (stereo unspecified)
inactive: outcome [8] | Potency [9] | outcome [10] | outcome [11] | outcome [12] | outcome [13]

Cc1cc(/C=C/C#N)cc(C)c1Nc1ccnc(Nc2ccc(C#N)cc2)n1
active: Potency [3] 22400 nM

COC(F)(F)C(Cl)Cl
inactive: Potency [3] | Potency [4] | Potency [5]

CCN(CC)C(=O)N[C@@H]1C[C@@H]2c3cccc4[nH]cc(c34)C[C@H]2N(C)C1
active: Potency (W2) 1690 nM
inactive: Potency [6] | Potency (3D7) | Potency (CP247) | Potency (CP268) | Potency (ECU) | Potency (PC49)

NCC#Cc1ccccc1
inactive: outcome [7] | outcome [1] | outcome [8] | Potency [9] | outcome [10] | outcome [11] | outcome [12] | outcome [13]

CCCN1CCC[C@@H]2Cc3n[nH]cc3C[C@H]21
inactive: outcome [14]

CCCN(CCC)C(=O)Cc1c(-c2ccc(Cl)cc2)nc2c(Cl)cc(Cl)cn12
inactive: outcome [7] | outcome [8] | Potency [9] | outcome [10] | outcome [11] | outcome [12] | outcome [13]

CC12CCC3C(CCC4=C(O)C(=O)CCC43C)C1CCC2=O (stereo unspecified)
inactive: outcome [14]

CC[C@@]1(O)C(=O)OCc2c1cc1n(c2=O)Cc2c-1nc1cc(F)c(C)c3c1c2[C@@H](N)CC3
inactive: Potency [3] | Potency [4]

CCCC[N+]1(C)C2CC(OC(=O)C(CO)c3ccccc3)CC1C1OC12 (stereo unspecified)
inactive: Potency [6] | Potency (3D7) | Potency (CP247) | Potency (CP268) | Potency (ECU) | Potency (PC49) | Potency (W2)

CNC(C)[C@@H](O)c1ccc(O)cc1 (stereo partly specified)
inactive: Potency [6] | Potency [3] | Potency [4] | Potency [5] | Potency (3D7) | Potency (CP247) | Potency (CP268) | Potency (ECU) | Potency (PC49) | Potency (W2)

Reference: PubChem BioAssay (NCATS)
